# From PubChem BioAssay (NCATS)
# Results filed as inconclusive are left out. Entries that show only a call come without a potency. A number with no mark means an inactive call. Calls of active or inactive are those of the source. Calls come from the whole dose curve; as a rule, active = well fitted curve in the direction sought with a large enough effect; inconclusive = small, poorly fitted or top-dose-only effect, or another doubt; inactive = no such curve, though single readings can be large; an effect the other way counts as inactive or inconclusive.
# Columns and labels:
# [1] = UWB1.289 Cancer Cell Toxicity qHTS against the NCATS CANVASS Library (AID 1347347); note: series mostly up to about 38 µM; nearly all actives have a fitted effect of over 60% in size
# In short: (§1)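 1000 cells/well; 4 h settle; 11-pnt titration; 72 h, 37 degrees C, 5% CO2; CellTiter-Glo, 15min RT; luminescence read.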
# [2] = OV-SAHO Cancer Cell Toxicity qHTS against the NCATS CANVASS Library (AID 1347348); note: series mostly up to about 38 µM; nearly all actives have a fitted effect of over 55% in size
# In short: as §1
# [3] = SW1088 Cancer Cell Toxicity qHTS against the NCATS CANVASS Library (AID 1347350); note: nearly all actives have a fitted effect of over 75% in size; for activity change, negative = cytotoxicity: series mostly up to about 38 µM
# In short: as §1
# [4] = A2780 Cisplatin Sensitive Ovarian Cancer Cell Toxicity qHTS against the NCATS CANVASS Library (AID 1347353); note: nearly all actives have a fitted effect of over 60% in size; for activity change, negative = cytotoxicity: series mostly up to about 46 µM
# In short: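 Seventy-two-hour exposure of cisplatin-sensitive A2780 ovarian cells to an 11-concentration qHTS series; cytotoxicity is inferred from loss of ATPLite luminescence. Bortezomib titration served as positive control.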
# [5] = UWB1.289-WTBRCA1 Cancer Cell Toxicity qHTS against the NCATS CANVASS Library (AID 1347354)
# In short: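 qHTS cytotoxicity: compounds tested in 11 concentrations on 1000 seeded cells per well over 72 h; bortezomib served as control; signal from CellTiter-Glo luminescence.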
# [6] = HPAF-II 12hr Apoptosis Induction qHTS against the NCATS CANVASS Library (AID 1347358)
# In short: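 Apoptosis in HPAF-II pancreatic cancer cells is scored as caspase 3/7 luminescence following a 12-hour exposure to an 11-point compound series.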
# [7] = HPAF-II 18hr Apoptosis Induction qHTS against the NCATS CANVASS Library (AID 1347360)
# In short: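 HPAF-II cells at 500/well were exposed for 18 h at 37 C to an 11-point compound series. Caspase-3/7 activity was read by Caspase-Glo luminescence after 15 min at RT.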
# [8] = G06 Cancer Cell Toxicity qHTS against the NCATS CANVASS Library (AID 1347368); note: series mostly up to about 46 µM; nearly all actives have a fitted effect of over 60% in size
# In short: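 Cytotoxicity toward canine glioma G06 cells is scored from cellular ATP via luminescence after 72 hr compound exposure at 500 cells/well.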
# [9] = qHTS for Hypoxia signaling pathway (HIF-1) antagonists against the NCATS CANVASS Library (AID 1347374);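 note: HRE-bla ME-180 cells stimulated with cobalt chloride to stabilize HIF-1alpha; series mostly up to about 38 µM; nearly all actives have a fitted effect of over 60% in size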
# In short: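 HRE-bla ME-180 cells (2,000/well, 0.5% dialyzed FBS) were pre-incubated 5 h, then given an 11-point compound series plus CoCl2 (60 uM solution as added) for 17 h at 37C. CCF4 β-lactamase read (ex 405, em 460/530 nm) after 2 h at RT.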
# [10] = qHTS for Hypoxia signaling pathway (HIF-1) agonists against the NCATS CANVASS Library (AID 1347375)
# In short: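 Inducers of HIF-1 signaling were detected in ME-180 cells bearing an HRE-driven beta-lactamase reporter after 17 h compound exposure. Activity came from CCF4-AM FRET emission ratio (460/530 nm) in qHTS format.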
# [11] = DH5-alpha competent E. coli microbial cell viability qHTS against the NCATS CANVASS Library (AID 1347377); details: outcome: dose series up to 46.1 µM unless noted
# In short: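 Cell viability of competent DH5-alpha E. coli is scored from ATP content by luminescence. Cells sit overnight at 37C with compound across an 11-point concentration series.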
# [12] = qHTS for H2AX Agonists against the NCATS CANVASS Library (AID 1347378)
# In short: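 CHO-K1 cells (1000/well, overnight at 37C) exposed to compounds at several concentrations for 3 hr at 37C, 0.76% DMSO final. Lysates read by TR-FRET (phospho-H2AX S139 Eu-cryptate antibody / H2AX-d2 antibody) after 24 hr at room temperature; 665/615 nm ratio.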
# [13] = qHTS for Activators of p53 Stress Response Pathway screened against the NCATS CANVASS Library (AID 1347388)
# In short: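 Beta-lactamase reporter driven by p53 response elements in HCT-116 cells, read as the 460 nm/530 nm emission ratio after CCF4 loading, following 16 h of exposure to an 11-point series. Cell viability was measured in the same wells by CellTiter-Glo luminescence.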
# [14] = qHTS assay for small molecule disruptors of mitochondrial membrane potential screened against the NCATS CANVASS Library (AID 1347389)
# In short: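 Compounds tested in 11-point qHTS series on HepG2 cells for 1 hr; membrane-potential dye added for 30 min at 37C. Lower red-to-green ratio indicates loss of potential.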
# [15] = Secretion counterscreen for inhibitors of the SERCaMP assay screened against the NCATS CANVASS Library (AID 1347390);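 note: light from luciferase secreted into medium read as a measure of general secretion; series mostly up to about 77 µM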
# In short: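 SH-SY5Y cells with constitutively secreted GLuc reporter, 1000 cells/well, treated 20 h at 37C with compounds at 0.001 - 77 uM final; secreted luciferase read as luminescence after coelenterazine; Brefeldin A as positive control.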
# [16] = qHTS for activators of Nrf2/ARE signaling pathway screened against the NCATS CANVASS Library (AID 1347391); note: nearly all actives have a fitted effect of over 60% in size; note: potency is the fitted concentration of half-maximal effect
# In short: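 Cells carrying an ARE-driven beta-lactamase reporter (HepG2 background) are dosed for 16 h, then stained with CCF4. Cell viability in the same wells is measured by CellTiter-Glo luminescence.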
# [17] = qHTS for inhibitors of Wild type Zika virus screened against the NCATS CANVASS Library (AID 1347396);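 note: ATP luminescence of surviving cells so rescue from viral cell killing; series mostly up to about 46 µM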
# In short: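 Using ATP-based luminescence (CellTiter Glo), this screen scores rescue of Vero 766 cells from wild-type Zika killing at 72 h post-infection. Compounds are tested in a concentration series.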
# [18] = Redox Reaction Profiling qHTS: Assay Interference Panel against the NCATS CANVASS Library (AID 1347401)
# In short: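 Cell-free redox surrogate: 5 uM resazurin + 200 uM DTT, 50 mM HEPES pH 7.3/50 mM NaCl; cpds pinned, 11-pt qHTS; Ex525/Em598 read t0 and t=15 min, dark.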
# [19] = OV-KATE Cancer Cell Toxicity qHTS against the NCATS CANVASS Library (AID 1347345)
# In short: as §1
# [20] = qHTS for inhibitors of ER calcium dysfunction: SERCaMP assay screened against the NCATS CANVASS Library (AID 1347393); note: nearly all actives have a fitted effect of over 40% in size; note: potency is the fitted concentration of half-maximal effect;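 for activity change, negative = inhibition: series mostly up to about 77 µM; lower secreted reporter signal means inhibitor of ER calcium depletion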
# In short: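 Thapsigargin-induced ER calcium depletion drives GLuc-SERCaMP secretion from SH-SY5Y cells; compounds given 16 h beforehand were scored by lowered coelenterazine luminescence after 4 h challenge.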
smiles,measurement,setting,value
COc1ccc([C@@H]2c3cc(OC)c(OC)cc3C(=O)[C@H](C)C2C)cc1OC (stereo partly drawn),"activity change, negative = cytotoxicity",[1],3.43% [at 7.64 µM]
same,"activity change, negative = cytotoxicity",[2],-3.3% [at 7.64 µM]
same,outcome,[3],inactive [at 7.64 µM]
same,outcome,[4],inactive [at 9.19 µM]
same,outcome,[5],inactive [at 7.64 µM]
same,caspase activation,[6],2.3% [at 9.19 µM]
same,caspase activation,[7],1.74% [at 9.19 µM]
same,"activity change, negative = cytotoxic",[8],9.12% [at 9.19 µM]
same,"activity change, negative = inhibition",[9],9.63% [at 7.64 µM]
same,activation,[10],-1.07% [at 7.64 µM]
same,"viability signal change, negative = cytotoxic",[11],10.6% [at 9.19 µM]
same,activation,[12],-1.51% [at 15.3 µM]
same,activation,[13],4.12% [at 9.19 µM]
same,"activity change, negative = depolarization",[14],-7.07% [at 9.19 µM]
same,"activity change, negative = inhibition",[15],-9% [at 15.3 µM]
same,activation,[16],4.51% [at 9.19 µM]
same,"activity change, negative = antiviral",[17],5.82% [at 9.14 µM]
same,activation (redox signal),[18],-5.6% [at 11.4 µM]
C=C1C(=O)C[C@H]2C[C@@H]1[C@]2(C)CCC=C(C)C,Potency,[19],inactive
same,Potency,[1],inactive
same,Potency,[3],inactive
same,Potency,[5],inactive
same,Potency,[6],inactive
same,Potency,[7],inactive
same,Potency,[9],inactive
same,Potency,[10],inactive
same,outcome,[11],inactive
same,Potency,[13],inactive
same,Potency,[14],inactive
same,Potency,[15],inactive
same,Potency,[16],16.6 µM (active)
same,Potency,[20],19.3 µM (active)
same,Potency,[17],inactive
same,Potency,[18],inactive
C=C1C[C@@]23C=CC(=O)[C@@](C)(CCCC(C)C(=O)O)[C@@H]2C[C@@H]1CC3 (stereo partly drawn),Potency,[19],inactive
same,Potency,[1],inactive
same,Potency,[4],inactive
same,Potency,[5],inactive
same,Potency,[9],inactive
same,Potency,[10],inactive
same,outcome,[11],inactive
same,Potency,[12],inactive
same,Potency,[13],inactive
same,Potency,[14],inactive
same,Potency,[15],inactive
same,Potency,[16],16.6 µM (active)
same,Potency,[20],inactive
same,Potency,[17],inactive
same,Potency,[18],inactive
C=C[C@@]1(C)CC[C@@H]([C@H](C)C(=O)/C=C/C(C)C)O1,Potency,[1],inactive
same,Potency,[2],inactive
same,Potency,[3],inactive
same,Potency,[4],inactive
same,Potency,[5],inactive
same,Potency,[6],inactive
same,Potency,[7],inactive
same,Potency,[9],inactive
same,Potency,[10],inactive
same,outcome,[11],inactive
same,Potency,[12],inactive
same,Potency,[13],inactive
same,Potency,[14],inactive
same,Potency,[15],inactive
same,Potency,[16],inactive
same,Potency,[17],inactive
same,Potency,[18],inactive
O=c1cc(-c2ccc(O)cc2)oc2c([C@@H]3OC(CO)[C@H](O)[C@@H](O)[C@H]3O)c(O)cc(O)c12 (stereo partly drawn),Potency,[19],inactive
same,Potency,[1],inactive
same,Potency,[3],inactive
same,Potency,[4],inactive
same,Potency,[5],inactive
same,Potency,[6],inactive
same,Potency,[7],inactive
same,Potency,[8],inactive
same,Potency,[9],inactive
same,Potency,[10],inactive
same,outcome,[11],inactive
same,Potency,[13],inactive
same,Potency,[14],inactive
same,Potency,[16],inactive
same,Potency,[20],inactive
same,Potency,[17],inactive
same,Potency,[18],inactive
C/C1=C\CC(=O)/C=C/C=C\c2csc(n2)[C@@H](C)NC(=O)C[C@@](S)([C@@H](C)C(=O)O)CC1,Potency,[19],inactive
same,Potency,[1],inactive
same,Potency,[3],inactive
same,Potency,[4],inactive
same,Potency,[5],inactive
same,Potency,[6],inactive
same,Potency,[7],inactive
same,Potency,[8],inactive
same,Potency,[10],inactive
same,outcome,[11],inactive
same,Potency,[13],inactive
same,Potency,[14],inactive
same,Potency,[15],inactive
same,Potency,[16],18.6 µM (active)
same,Potency,[17],inactive
